Assay outcomes from PubChem.
DUSP3 inh – inhibitors of human VHR1 phosphatase (DUSP3) | inhibition, % at 13.3 µM | 290,000 compounds, 0.52% hits | recombinant VHR phosphatase, pNPP absorbance | P51452 | AID 1654; in the data active = inhibition above about 50%
Target sequence (P51452 whole entry, looked up): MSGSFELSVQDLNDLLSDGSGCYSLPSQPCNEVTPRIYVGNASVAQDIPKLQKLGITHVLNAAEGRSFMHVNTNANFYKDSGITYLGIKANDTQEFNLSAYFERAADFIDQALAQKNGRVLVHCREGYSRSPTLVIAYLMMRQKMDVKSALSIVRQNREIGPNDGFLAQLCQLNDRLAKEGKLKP
PrPC TRFRET – reduces human prion protein on the cell surface | 370,000 compounds, 0.43% hits | inhibition, % at 13.8 µM | P04156 | cell surface PrPC, TR-FRET read-out | AID 720596; in the data active = inhibition above about 24%
PfHsp40 yeast – rescue of PfHsp40-mediated yeast toxicity; AID 504582; growth rescue, % at 12.5 µM; 340,000 compounds, 0.68% hits; S. cerevisiae expressing PfHsp40, growth rescue, ATP luminescence; in the data active = growth rescue above about 28%, passing the limit was not always enough;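 also: yeast W303a lacking pdr1 and pdr3 grown in galactose medium; growth measured after three days at 30 °C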
Sa ugtP lethal – kills S. aureus RN4220 lacking UgtP; S. aureus RN4220 ugtP deletion, OD600 growth, 16 h; growth inhibition, % (concentration not given with the values); 330,000 compounds, 0.54% hits; in the data active = growth inhibition above about 68%
RN4220 kill – S. aureus RN4220 growth inhibition | OD600, 16 h | inhibition, % (test concentration not listed) | 330,000 compounds, 0.33% hits; in the data active = inhibition above about 85%
Of the large screens only hits and unclear results are named; the others gave an inactive call; ! = not active in a repeat. Most compounds without a hit are left out; they make up all but 1.8% or so of the library.

CO[C@H]1/C=C/O[C@@]2(C)Oc3c(C)c(O)c4c(O)c(c(C=NN5CCN(C)CC5)c(O)c4c3C2=O)NC(=O)/C(C)=C\C=C\[C@H](C)[C@H](O)[C@@H](C)[C@@H](O)[C@@H](C)[C@H](OC(C)=O)[C@@H]1C	none (no result: DUSP3 inh, Sa ugtP lethal, RN4220 kill)
CC1=C([N+](=O)[O-])C(c2ccc(Cl)cc2)NC(=O)N1 (centres undefined)	DUSP3 inh 58.7
COc1ccc(N=NC2=C(O)CC(C)(C)CC2=O)cc1	none
CC(=S)/C=C1\Sc2ccccc2N1C	none
Cc1c(N)c(C(C)(C)C)cc(C(C)(C)C)c1[N+](=O)[O-]	Sa ugtP lethal 95
CC(C)C1COC(c2cccc(C3=NC(C(C)C)CO3)n2)=N1 (centres undefined)	none (no result: DUSP3 inh, PrPC TRFRET, PfHsp40 yeast)
O=C(N/N=C/c1sc(N2CCOCC2)nc1-c1ccccc1)c1ccccc1O	PfHsp40 yeast 238 (no result: Sa ugtP lethal, RN4220 kill)
Cc1ccc(OCC(=O)Nc2cc(C)on2)c([N+](=O)[O-])n1	none
Cc1ccc(N2C(=O)C3C4C=CC(CC4)C3C2=O)c([N+](=O)[O-])c1 (centres undefined)	DUSP3 inh 55
CCc1ccc2[nH]c(=O)c(CN(CCCN3CCOCC3)C(=O)Nc3ccc(Cl)cc3)cc2c1	DUSP3 inh 52.6 (no result: Sa ugtP lethal, RN4220 kill)
CC(C)(C)c1cc(CCC(=O)N2CCC2)cc(C(C)(C)C)c1O	none
Cc1n[nH]c(C)c1N=Nc1ccc(Br)cc1	PfHsp40 yeast 242
CC(C)c1c(C(=O)NN=Cc2ccncc2)nnn1-c1nonc1N	none (no result: DUSP3 inh, PrPC TRFRET, PfHsp40 yeast)
O=C1c2ccccc2C(=O)N1CCCc1cn(CC2CCC(C3CCC(Cn4cc(CCCN5C(=O)c6ccccc6C5=O)nn4)O3)O2)nn1 (centres undefined)	none (no result: DUSP3 inh, PrPC TRFRET, PfHsp40 yeast)
O=C(c1ccccc1)N1CCC(c2nc3c(nnn3Cc3ccco3)c(=O)[nH]2)CC1	DUSP3 inh 50
Cc1onc(-c2ccccc2)c1C(=O)Nc1ncc([N+](=O)[O-])s1	Sa ugtP lethal 82
Cc1ccc(C=C2C(Cl)=C(Cl)C(Cl)=C2Cl)cc1	Sa ugtP lethal 100, RN4220 kill 97 (no result: PrPC TRFRET, PfHsp40 yeast)
CC(C)(C)OC(=O)CNC(=O)c1[nH]cnc1C(=O)NC(Cc1ccccc1)C(=O)OC(C)(C)C (centres undefined)	none (no result: DUSP3 inh, PrPC TRFRET, PfHsp40 yeast)
COc1ccc(CCNc2c3ccccc3nc3ccccc23)cc1OC	Sa ugtP lethal 93.2
O=C(C1=CC(c2ccccc2)CC(OCc2ccc(CO)cc2)O1)N1CCCCCCC1 (centres undefined)	none (no result: DUSP3 inh, PrPC TRFRET, PfHsp40 yeast)
Cc1c(C=NNC(=O)c2ccccc2O)c2ccccn2c1C(=O)c1ccc(F)cc1	none (no result: DUSP3 inh, PrPC TRFRET, PfHsp40 yeast)
CCC(C)C1CNC(=S)N1CCC12CC3CC(CC(C3)C1)C2 (centres undefined)	none (no result: DUSP3 inh, PrPC TRFRET, PfHsp40 yeast)
CCC(=O)Nc1cccc(C2=NOC3(C2)CC(C(N)=O)N(C(=O)c2ccccc2C(=O)c2ccccc2)C3)c1 (centres undefined)	none (no result: DUSP3 inh, PrPC TRFRET, PfHsp40 yeast)
CCOC(=O)C1CCN(S(=O)(=O)c2ccc(-c3ccc(=O)[nH]n3)o2)CC1	DUSP3 inh 51
CC[C@@]12C(=O)N(c3cccc(C)c3)C(=O)N1C(c1ccc(Br)cc1)C1C(=O)N(C(C)(C)C)C(=O)C12 (some centres undefined)	none (no result: DUSP3 inh, PrPC TRFRET, PfHsp40 yeast)
CC(C)CN=Cc1c(O)c([N+](=O)[O-])cc2oc3c(c12)CCCC3	PfHsp40 yeast 484
C=CCn1c2ccccc2c(=O)c2cc(C#Cc3ccsc3)ccc21	none (no result: PrPC TRFRET, PfHsp40 yeast, Sa ugtP lethal, RN4220 kill)
CC(=NN)c1c(-c2ccccc2)c2cc(C)ccc2[nH]c1=O	none (no result: DUSP3 inh, PrPC TRFRET, PfHsp40 yeast)
CCC1Oc2ccc(C)cc2N(CC(=O)NCCCN2CCCCC2C)C1=O (centres undefined)	DUSP3 inh 58 (no result: Sa ugtP lethal, RN4220 kill)
CCc1ccc(-c2cc(C(=O)N3N=C(C(F)F)CC3(O)C(F)F)c3ccccc3n2)cc1 (centres undefined)	PfHsp40 yeast 174.1
C=C1[C@@H](C)C2[C@H](Cc3ccccc3)NC(=O)[C@]23OC(=O)CC[C@H](O)CCC[C@H](C)C/C=C/[C@H]3[C@@H]1O (some centres undefined)	none (no result: PrPC TRFRET, PfHsp40 yeast, Sa ugtP lethal, RN4220 kill)
Cc1c(CCOC(=O)C23CC4CC(CC(C)(C4)C2)C3)sc[n+]1Cc1ccccc1	Sa ugtP lethal 100
Cc1c(CCOC(=O)CC23CC4CC(CC(C4)C2)C3)sc[n+]1CC(=O)c1ccccc1	none
Cc1ccc(-c2nc3cccnc3s2)cc1NS(=O)(=O)c1ccc2c(c1)CCCC2	none
COC(=O)[C@]1(Cc2ccccc2)NC(c2ccc(-c3ccc(Cl)c(Cl)c3)cc2)C2C(=O)N(C)C(=O)C21 (some centres undefined)	none (no result: DUSP3 inh, PrPC TRFRET, PfHsp40 yeast)
CCOc1ccccc1C(=O)Nc1cc2c(cc1N1CCCC1)n(CC)c(=O)n2CC	none
O=C(Nc1ccccc1-c1nnn(CC(=O)N2CCOCC2)n1)c1ccccc1F	PfHsp40 yeast 42
O=C(CSCc1ccccc1)NN=Cc1cc2c(cc1Br)OCO2	none (no result: DUSP3 inh, PrPC TRFRET, PfHsp40 yeast)
CC(N)=C(C#N)C(=O)CN1CCCCC1	none (no result: DUSP3 inh, PrPC TRFRET, PfHsp40 yeast)
CCCC1CC(C)(c2csc(Nc3ccc(OCC)cc3)n2)OC1=O (centres undefined)	PfHsp40 yeast 50
CC1(C)C(C=C(Cl)Cl)C1C(=O)Nc1ccc([N+](=O)[O-])cc1 (centres undefined)	Sa ugtP lethal 94, RN4220 kill 87 (no result: PfHsp40 yeast)
COc1ccc(S(=O)(=O)NCc2cc(=O)n(C)c(=O)n2C)cc1C	PfHsp40 yeast 41
CC(CC(=O)Nc1cc(C)ccn1)=NNC(=O)c1ccc(C)cc1	none (no result: DUSP3 inh, PrPC TRFRET, PfHsp40 yeast)
O=c1cc2c(=O)oc3cc(O)c(O)oc3c2c(O)c1O	DUSP3 inh 112
COc1cc(C(=O)ON=C2C3CC4CC(C3)CC2C4)cc(OC)c1OC	PfHsp40 yeast 325
Cc1occc1C(=O)NN=C/C=C/c1ccc(N(C)C)cc1	none (no result: DUSP3 inh, PrPC TRFRET, PfHsp40 yeast)
COc1ccc(C(NC(=O)OC(C)(C)C)C(=O)OC(C)(C)C)cc1 (centres undefined)	none (no result: DUSP3 inh, PrPC TRFRET, PfHsp40 yeast)
CC(=O)OCC1OC(n2cc(F)c(=O)[nH]c2=O)C(OC(C)=O)C1OC(C)=O (centres undefined)	none (no result: DUSP3 inh)
CC(=NNC(=O)c1ccn(C)n1)c1cccc(NC(=O)c2ccc(C)s2)c1	none (no result: DUSP3 inh, PrPC TRFRET, PfHsp40 yeast)
